Data as given in PubChem BioAssay (Tox21).
Inconclusive results are not listed. Entries that show only a call come without a potency. Calls of active or inactive are those of the source. Calls follow the shape of the dose curve; as a rule, active = well fitted activation curve with a large enough effect in the repeat runs; inconclusive = weak or mixed curves; inactive = flat fitted curve, though single readings scatter.

test: A CellTox Green Cytotoxicity Assay to monitor cytotoxicity in HEK293 cells - 8 hour (AID 1224884); conditions: CellTox Green fluorescence; series mostly up to 76.8 µM; also: nearly all actives have a fitted effect of over 35% in size
Source text: National Center for Advancing Translational Sciences [NCATS]
NIH Chemical Genomics Center [NCGC]
U.S. Environmental Protection Agency [EPA]
National Institutes of Environmental Health Sciences [NIEHS]
National Toxicology Program [NTP]
Cell-based models are critical for drug discovery. Determining the natural cytotoxic effects resulting from test compounds is an essential research activity. A CellTox Green Cytotoxicity Assay to monitor cytotoxicity in real time of continues cell culture during 40 hours of the compound treatment was used to screen Tox21 10K library compounds in Hek293 cells. CellTox Green Cytotoxicity Assay is a nonlytic, homogeneous, biofluorescent method to measure cytotoxicity in cell culture after experimental manipulation. The assay system uses a proprietary asymmetric cyanine dye that is excluded from viable cells but preferentially stains the dead cell's DNA. […] Viable cells produce no appreciable increases in fluorescence. Therefore, the fluorescence signal produced by the binding interaction with dead cell DNA is proportional to cytotoxicity.
The mixture of Hek293 cell suspension and reagents were dispensed at 600cells/6 ul/well in 1536-well tissue culture treated black solid bottom plates using a Multidrop dispenser. After the assay plates were incubated at a 37 C/5% CO2 incubator for 5 hours, 23 nL of compounds dissolved in DMSO, positive and negative controls was transferred to the assay plate by a pintool work station. The plates were incubated at 37 C for 40 hours. The fluorescence intensity were measured at 0h, 8h, 16h, 24h, 32h and 40h time points using ViewLux plate reader during compound treatment.
Potency is read from the fitted curve at half-maximal effect.

Compound	Potency
NCCCOCCOCCOCCCN	inactive
Cc1ccc(O)c([C@H](CCN(C(C)C)C(C)C)c2ccccc2)c1	inactive
Cc1cc(O)ccc1N	inactive
COc1ccc([C@@H]2Sc3ccccc3N(CCN(C)C)C(=O)[C@@H]2OC(C)=O)cc1	inactive
O=C1Nc2cc(Cl)ccc2Oc2ccccc21	inactive
Oc1ccc2c(c1)OCO2	inactive
CCCCOC(=O)c1ccccc1C(=O)OCC(CC)CCCC (stereo not given)	inactive
CCN(CC)CCOc1ccc2c(c1)C(=O)c1cc(OCCN(CC)CC)ccc1-2	inactive
CCOc1ccc(NC(=O)CC(C)=O)cc1	inactive
CC(=O)O[C@@H]1C(=O)O[C@@H]2[C@H]1OC(=O)[C@@H]2OC(C)=O	inactive
C=C(C)C(=O)OCCOc1ccccc1	inactive
CCOC(=O)[C@H](CCc1ccccc1)N[C@H]1CCc2ccccc2N(CC(=O)O)C1=O	inactive
CC(C)(Oc1ccc(Cl)cc1)C(=O)OCCCOC(=O)C(C)(C)Oc1ccc(Cl)cc1	inactive
Nc1cnn([C@@H]2O[C@H](CO)[C@@H](O)[C@H]2O)c(=O)n1	inactive
Cn1c(N)nc2nc[nH]c2c1=O	inactive
CN(C)C/C=C(/c1ccc(Br)cc1)c1cccnc1	inactive
CC(=O)NCCCS(=O)(=O)O	16.9 µM (active)
O=C(O)/C=C/c1cnc[nH]1	inactive
CCCCCCCCCC=O	inactive
CC(C)=CCCC(C)CC=O (stereo not given)	inactive

Compound	Potency
CCCCCCCCCCCCCCCBr	inactive
CCC(=O)OC(C)(C)C1CC=C(C)CC1 (stereo not given)	inactive
CCCCCCCCCCCCC(=O)O	inactive
OC(CCN1CCCCC1)(c1ccccc1)C1CCCCC1 (stereo not given)	inactive
CC[C@H](C)[C@@H](C(=O)O)n1sc2ccccc2c1=O	inactive
CC(C)(C)c1ccc(S)cc1	inactive
CCOC(=O)CC(C)C	inactive
CCCCOC(O)CC (stereo not given)	inactive
CCCCOC(=O)/C=C\C(=O)OCCCC	inactive
CC1(C)[C@H]2CC[C@]1(C)[C@H](O)C2	inactive
CC(=O)N(CC(=O)N(C)C)c1ccccc1	inactive
O=C(Nc1ccccc1)OCC(CN1CCCCC1)OC(=O)Nc1ccccc1 (stereo not given)	inactive
Nc1nc(N)c2nc(CNc3ccc(C(=O)N[C@@H](CCC(=O)O)C(=O)O)cc3)cnc2n1	inactive
O=S1(=O)N=C(O)c2ccccc21	inactive
CC/C(=C\C(=N/O)C(N)=O)C(C)[N+](=O)[O-] (stereo not given)	inactive
CN(C(=O)CCCOc1ccc2[nH]c(=O)ccc2c1)C1CCCCC1	inactive
CC(=O)SCc1ccco1	inactive
CC(=O)/C=C/C1C(C)=CCCC1(C)C (stereo not given)	inactive
Cc1cccc(Oc2ccccc2)c1	inactive
CN(C)CCCOc1nn(Cc2ccccc2)c2ccccc12	inactive
